Assay results reported in the supplement of paper PMC10849652.
Of roughly 7,900 targets only a part is listed; those with a hit were picked by preference. About 0.6% of all pairs of compound and target were hits. Unmarked numbers belong to inactive results.

Experiments:
Assay in all cases: log2 fold change, soluble protein after heating vs DMSO (PISA); higher = thermal stabilisation; K562 cells, 10 uM, 30 min; active = over 0.2 and 3.5 SD of the protein, either way, in both replicates (recomputed)
erlotinib = compound: C#Cc1cccc(Nc2ncnc3cc(OCCOC)c(OCCOC)cc23)c1 [erlotinib]
Outline: (§1)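 Quantification of soluble protein used TMTpro 16plex LC-MS/MS, with channel sums equalised. Samples were the supernatant after 21,000xg for 90 min of pooled aliquots from K562 cells (2×10^6 cells/mL) treated with 10 μM compound for 30 min, heated for 3 min over 48°C-58°C, and extracted in PBS with 0.5% NP-40 at 4°C. Values, from duplicates, describe thermal stability against control samples on a log2 fold-change scale.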

[1] = compound: C/C(=N\NC(=O)C1=CC(=CC=C1)S(=O)(=O)N2CCOCC2)/C3=C(C=CC(=C3)Cl)O
Outline: as §1

[2] = compound: C1=CC(=C(C=C1Cl)C2=NC3=NC=CN=C3C(=N2)NC4=CC=NC=C4)F
Outline: as §1

[3] = compound: C1=CC(=CC=C1C2=NC3=C(N2)C=C(C=C3)C(=O)N)OC4=CC=C(C=C4)Cl
Outline: as §1

[4] = compound: C1=CC2=C(C=CC(=C2)/C=C\3/C(=O)NC(=NCC4=CC=CS4)S3)N=C1
Outline: as §1

[5] = compound: C1=CC2=NC=CN=C2C=C1/C=C/3\C(=O)NC(=O)S3
Outline: as §1

[6] = compound: C1=CC=C(C=C1)C2=NC(=C(N2)C3=CC=NC=C3)C4=CC(=C(C=C4)Cl)O
Outline: as §1

[7] = compound: C1=CC=C2C(=C1)C3=NNC4=CC=CC(=C43)C2=O
Outline: as §1

[8] = compound: C1CCN(C1)C(=O)NC2=CC=CC(=C2)NC3=NC=C(C(=N3)NCCC4=CN=CN4)Br
Outline: as §1

[9] = compound: C1CN(CCC1(CC2=CC=C(C=C2)Cl)N)C3=NC=NC4=C3C=CN4
Outline: as §1

Sequence of UniProt Q16385 (Q16385 whole entry, looked up): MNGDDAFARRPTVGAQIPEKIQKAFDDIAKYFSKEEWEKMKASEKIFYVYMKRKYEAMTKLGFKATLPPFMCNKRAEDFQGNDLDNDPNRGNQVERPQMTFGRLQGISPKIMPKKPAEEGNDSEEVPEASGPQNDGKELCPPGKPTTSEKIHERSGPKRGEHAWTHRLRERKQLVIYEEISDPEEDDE
Sequence of UniProt Q01082 (Q01082 whole entry, looked up): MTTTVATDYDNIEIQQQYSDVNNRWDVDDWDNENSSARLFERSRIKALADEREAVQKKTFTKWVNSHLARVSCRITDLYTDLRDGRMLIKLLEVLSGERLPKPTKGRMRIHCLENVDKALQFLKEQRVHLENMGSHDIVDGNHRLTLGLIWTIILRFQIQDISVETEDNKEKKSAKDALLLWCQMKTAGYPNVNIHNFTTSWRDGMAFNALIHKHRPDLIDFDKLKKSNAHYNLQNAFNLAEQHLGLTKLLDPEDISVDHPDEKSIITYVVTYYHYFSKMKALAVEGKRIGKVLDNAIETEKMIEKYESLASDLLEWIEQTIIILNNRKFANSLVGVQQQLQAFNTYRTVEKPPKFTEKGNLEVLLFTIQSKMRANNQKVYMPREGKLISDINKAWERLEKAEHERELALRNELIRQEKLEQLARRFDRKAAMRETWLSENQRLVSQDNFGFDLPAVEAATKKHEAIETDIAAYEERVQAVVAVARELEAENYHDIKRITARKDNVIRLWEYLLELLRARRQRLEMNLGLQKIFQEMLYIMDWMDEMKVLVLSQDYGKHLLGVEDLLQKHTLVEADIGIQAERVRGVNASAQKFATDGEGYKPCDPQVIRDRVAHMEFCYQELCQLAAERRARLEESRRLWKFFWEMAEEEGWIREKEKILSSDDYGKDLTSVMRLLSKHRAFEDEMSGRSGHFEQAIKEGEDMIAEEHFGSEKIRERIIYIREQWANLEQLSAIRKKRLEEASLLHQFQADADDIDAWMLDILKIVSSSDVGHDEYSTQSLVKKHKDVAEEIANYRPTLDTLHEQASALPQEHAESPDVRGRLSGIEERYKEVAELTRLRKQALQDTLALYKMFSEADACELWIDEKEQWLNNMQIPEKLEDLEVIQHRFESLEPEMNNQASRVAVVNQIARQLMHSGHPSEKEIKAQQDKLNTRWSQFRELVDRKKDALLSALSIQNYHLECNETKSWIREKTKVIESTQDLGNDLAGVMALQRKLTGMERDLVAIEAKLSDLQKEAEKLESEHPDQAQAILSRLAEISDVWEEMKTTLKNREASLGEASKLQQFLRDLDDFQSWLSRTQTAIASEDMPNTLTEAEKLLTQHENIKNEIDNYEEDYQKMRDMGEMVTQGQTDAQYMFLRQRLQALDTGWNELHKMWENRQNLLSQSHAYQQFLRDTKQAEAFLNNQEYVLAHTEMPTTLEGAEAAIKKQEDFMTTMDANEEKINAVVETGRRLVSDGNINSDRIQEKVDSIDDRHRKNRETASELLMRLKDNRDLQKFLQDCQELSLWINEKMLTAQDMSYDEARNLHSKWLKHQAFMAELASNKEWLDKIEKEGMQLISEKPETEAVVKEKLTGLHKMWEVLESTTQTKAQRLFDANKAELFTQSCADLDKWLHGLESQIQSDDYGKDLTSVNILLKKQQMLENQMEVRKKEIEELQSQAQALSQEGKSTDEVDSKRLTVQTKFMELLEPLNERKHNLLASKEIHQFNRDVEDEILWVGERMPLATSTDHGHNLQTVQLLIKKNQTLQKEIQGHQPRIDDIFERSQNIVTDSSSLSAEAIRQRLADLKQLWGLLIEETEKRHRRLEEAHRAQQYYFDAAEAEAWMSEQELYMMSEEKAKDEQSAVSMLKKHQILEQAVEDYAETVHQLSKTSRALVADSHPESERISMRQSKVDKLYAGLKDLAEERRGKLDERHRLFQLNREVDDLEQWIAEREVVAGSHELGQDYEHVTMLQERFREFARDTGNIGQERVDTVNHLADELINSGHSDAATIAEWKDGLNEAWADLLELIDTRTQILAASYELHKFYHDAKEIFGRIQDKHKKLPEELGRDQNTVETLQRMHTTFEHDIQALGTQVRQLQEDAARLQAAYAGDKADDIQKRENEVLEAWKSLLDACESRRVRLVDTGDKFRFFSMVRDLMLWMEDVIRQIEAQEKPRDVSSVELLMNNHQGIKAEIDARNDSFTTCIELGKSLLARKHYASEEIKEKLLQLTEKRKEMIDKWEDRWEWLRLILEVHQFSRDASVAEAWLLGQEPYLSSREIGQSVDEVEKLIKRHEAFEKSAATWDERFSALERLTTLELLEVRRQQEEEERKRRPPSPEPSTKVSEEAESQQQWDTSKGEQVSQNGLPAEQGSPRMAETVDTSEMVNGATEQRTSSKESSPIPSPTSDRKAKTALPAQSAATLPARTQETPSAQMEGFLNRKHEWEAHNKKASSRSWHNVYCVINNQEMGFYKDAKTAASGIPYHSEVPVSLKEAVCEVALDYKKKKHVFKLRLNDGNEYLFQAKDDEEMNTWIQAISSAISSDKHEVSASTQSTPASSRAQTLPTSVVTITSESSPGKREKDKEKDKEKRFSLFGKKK
Sequence of UniProt A6NHR9 (A6NHR9 whole entry, looked up): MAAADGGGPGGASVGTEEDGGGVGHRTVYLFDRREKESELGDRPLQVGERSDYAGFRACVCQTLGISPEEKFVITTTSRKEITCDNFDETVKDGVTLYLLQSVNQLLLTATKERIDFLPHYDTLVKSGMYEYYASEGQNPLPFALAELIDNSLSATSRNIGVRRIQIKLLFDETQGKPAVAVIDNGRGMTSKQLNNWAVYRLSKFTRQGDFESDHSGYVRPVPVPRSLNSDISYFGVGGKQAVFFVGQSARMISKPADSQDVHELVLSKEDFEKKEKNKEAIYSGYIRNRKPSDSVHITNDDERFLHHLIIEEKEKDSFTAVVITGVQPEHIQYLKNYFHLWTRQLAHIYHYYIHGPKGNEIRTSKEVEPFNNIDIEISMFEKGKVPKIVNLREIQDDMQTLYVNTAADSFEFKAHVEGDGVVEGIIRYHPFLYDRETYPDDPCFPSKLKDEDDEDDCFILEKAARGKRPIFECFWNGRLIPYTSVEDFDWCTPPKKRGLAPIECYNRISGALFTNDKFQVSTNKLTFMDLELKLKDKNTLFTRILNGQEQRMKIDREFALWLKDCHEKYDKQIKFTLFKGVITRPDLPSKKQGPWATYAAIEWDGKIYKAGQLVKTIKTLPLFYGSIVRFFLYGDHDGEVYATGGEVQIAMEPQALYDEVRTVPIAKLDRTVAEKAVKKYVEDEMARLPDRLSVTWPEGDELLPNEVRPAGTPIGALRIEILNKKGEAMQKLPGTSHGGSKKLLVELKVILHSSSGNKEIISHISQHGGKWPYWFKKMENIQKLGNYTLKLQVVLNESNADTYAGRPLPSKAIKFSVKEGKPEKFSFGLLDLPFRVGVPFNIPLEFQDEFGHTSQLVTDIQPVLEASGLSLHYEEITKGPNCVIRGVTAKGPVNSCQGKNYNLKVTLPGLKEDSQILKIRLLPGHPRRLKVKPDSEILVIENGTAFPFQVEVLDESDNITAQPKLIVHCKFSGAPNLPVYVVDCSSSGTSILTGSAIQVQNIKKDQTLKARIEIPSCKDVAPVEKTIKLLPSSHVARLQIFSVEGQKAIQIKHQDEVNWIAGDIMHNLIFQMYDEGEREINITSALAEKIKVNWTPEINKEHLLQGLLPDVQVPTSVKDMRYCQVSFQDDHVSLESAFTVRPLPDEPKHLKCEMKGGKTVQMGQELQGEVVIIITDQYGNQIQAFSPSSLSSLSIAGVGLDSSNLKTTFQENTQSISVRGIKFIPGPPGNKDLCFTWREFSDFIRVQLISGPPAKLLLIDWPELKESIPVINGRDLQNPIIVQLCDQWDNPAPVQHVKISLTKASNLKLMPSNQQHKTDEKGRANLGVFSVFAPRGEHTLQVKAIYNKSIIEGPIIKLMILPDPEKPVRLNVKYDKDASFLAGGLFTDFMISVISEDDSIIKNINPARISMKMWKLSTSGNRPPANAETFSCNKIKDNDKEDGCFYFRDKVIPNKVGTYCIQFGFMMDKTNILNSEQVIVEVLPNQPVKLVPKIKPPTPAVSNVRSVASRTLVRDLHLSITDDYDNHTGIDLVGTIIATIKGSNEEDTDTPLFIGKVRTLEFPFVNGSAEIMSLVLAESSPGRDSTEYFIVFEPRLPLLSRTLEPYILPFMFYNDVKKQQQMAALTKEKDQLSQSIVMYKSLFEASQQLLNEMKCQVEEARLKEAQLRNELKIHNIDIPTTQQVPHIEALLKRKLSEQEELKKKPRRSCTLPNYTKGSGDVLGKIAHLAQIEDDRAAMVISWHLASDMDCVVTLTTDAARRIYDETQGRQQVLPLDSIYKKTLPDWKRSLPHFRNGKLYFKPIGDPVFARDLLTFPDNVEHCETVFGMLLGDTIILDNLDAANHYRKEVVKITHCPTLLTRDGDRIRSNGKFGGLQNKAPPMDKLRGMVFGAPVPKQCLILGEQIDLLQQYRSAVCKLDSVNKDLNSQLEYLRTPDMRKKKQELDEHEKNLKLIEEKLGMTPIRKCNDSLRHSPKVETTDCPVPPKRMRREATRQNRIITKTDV
Sequence of UniProt P55061 (P55061 whole entry, looked up): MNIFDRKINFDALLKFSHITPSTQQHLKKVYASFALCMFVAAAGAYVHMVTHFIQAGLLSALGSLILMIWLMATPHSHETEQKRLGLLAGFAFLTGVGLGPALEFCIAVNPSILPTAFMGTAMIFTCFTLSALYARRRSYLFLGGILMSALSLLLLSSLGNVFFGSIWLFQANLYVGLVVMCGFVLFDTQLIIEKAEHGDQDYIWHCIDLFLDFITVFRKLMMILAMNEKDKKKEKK
Sequence of UniProt Q01130 (Q01130 whole entry, looked up): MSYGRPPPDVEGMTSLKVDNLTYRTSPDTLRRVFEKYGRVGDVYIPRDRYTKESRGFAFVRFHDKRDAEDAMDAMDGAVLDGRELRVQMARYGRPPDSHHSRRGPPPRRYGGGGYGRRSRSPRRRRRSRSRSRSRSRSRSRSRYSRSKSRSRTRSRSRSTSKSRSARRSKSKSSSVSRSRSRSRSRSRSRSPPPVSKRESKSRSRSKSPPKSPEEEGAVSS
Sequence of UniProt Q8N5G0 (Q8N5G0 whole entry, looked up): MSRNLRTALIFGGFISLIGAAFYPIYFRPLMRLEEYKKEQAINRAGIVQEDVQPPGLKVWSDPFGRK

| Target | log2 fold change (erlotinib) | log2 fold change [1] | log2 fold change [2] | log2 fold change [3] | log2 fold change [4] | log2 fold change [5] | log2 fold change [6] | log2 fold change [7] | log2 fold change [8] | log2 fold change [9] |
| --- | --- | --- | --- | --- | --- | --- | --- | --- | --- | --- |
| SLC7A6 (UniProt Q92536) | -0.051 | 0.232 | -0.161 | 0.026 | -0.001 | 0.034 | 0.008 | -0.033 | -0.004 | 0.135 |
| TFR2 (UniProt Q9UP52) | 0.009 | -0.019 | -0.012 | -0.015 | 0.018 | 0.016 | -0.039 | -0.023 | 0.03 | 0.018 |
| SP100 isoform 4 (UniProt P23497) | 0.011 | 0.044 | 0.037 | 0.022 | -0.071 | 0.063 | 0.033 | -0.05 | -0.001 | 0.035 |
| TIMM13 (UniProt Q9Y5L4) | 0.018 | 0 | 0.315 | 0 | 0.003 | 0.111 | 0.063 | -0.005 | -0.025 | -0.006 |
| SSX2 (UniProt Q16385) | -0.068 | -0.078 | -0.023 | 0.038 | 0.175 | 0.044 | -0.032 | -0.035 | -0.022 | -0.004 |
| STAT6 (UniProt P42226) | 0.082 | 0.061 | 0.12 | 0.018 | 0.022 | -0.032 | 0.025 | -0.026 | -0.063 | 0.04 |
| SRPRB (UniProt Q9Y5M8) | -0.015 | 0.106 | 0.122 | -0.018 | 0.045 | -0.036 | 0.089 | 0.024 | -0.006 | 0.017 |
| SPR (UniProt P35270) | 0.018 | -0.089 | -0.01 | 0.005 | 0.115 | 0.016 | 0.732 (active) | 0.096 | 0.02 | 0.034 |
| TARBP1 (UniProt Q13395) | 0.015 | 0.062 | 0.023 | 0.027 | -0.091 | 0.065 | -0.022 | 0.012 | -0.085 | 0.019 |
| STK38L (UniProt Q9Y2H1) | -0.005 | 0.018 | 0.05 | 0.031 | -0.015 | 0.046 | -0.368 | 0.102 | 0.008 | -0.041 |
| STAT5A (UniProt P42229) | 0.033 | 0.173 | 0.035 | 0.048 | 0.083 | 0.01 | 0.06 | -0.026 | -0.077 | -0.028 |
| SMIM20 isoform 2 (UniProt Q8N5G0) | -0.039 | -0.111 | 0.427 (active) | 0.054 | -0.088 | 0.088 | 0.023 | -0.051 | -0.016 | -0.06 |
| TBC1D9B (UniProt Q66K14) | 0.07 | 0.001 | -0.087 | 0.072 | 0.151 | -0.092 | -0.011 | 0.021 | -0.055 | -0.058 |
| SMCHD1 (UniProt A6NHR9) | 0.006 | 0.171 | -0.272 | 0.043 | 0.325 | 0.046 | -0.007 | -0.422 | -0.153 | -0.564 (active) |
| STXBP2 isoform 3 (UniProt Q15833) | 0.088 | 0.139 | -0.109 | -0.049 | 0.096 | -0.004 | 0.05 | 0.026 | -0.058 | -0.166 |
| STK4 (UniProt Q13043) | -0.017 | 0 | -0.02 | 0.003 | 0.04 | -0.02 | -0.009 | -0.208 (active) | -0.025 | 0.025 |

| Target | log2 fold change (erlotinib) | log2 fold change [1] | log2 fold change [2] | log2 fold change [3] | log2 fold change [4] | log2 fold change [5] | log2 fold change [6] | log2 fold change [7] | log2 fold change [8] | log2 fold change [9] |
| --- | --- | --- | --- | --- | --- | --- | --- | --- | --- | --- |
| SNRNP27 (UniProt Q8WVK2) | 0.026 | -0.021 | 0.052 | 0.015 | 0.015 | 0.045 | -0.165 | -0.027 | 0.061 | 0.035 |
| SRFBP1 (UniProt Q8NEF9) | -0.256 | -0.082 | -0.114 | 0.039 | -0.03 | 0.104 | -0.08 | 0.082 | 0.069 | -0.065 |
| SRSF2 (UniProt Q01130) | -0.003 | -0.034 | -0.13 | 0.02 | -0.029 | -0.032 | -0.038 | -0.032 | 0.041 | -0.027 |
| SPTBN1 (UniProt Q01082) | 0.003 | 0.067 | -0.065 | 0.011 | 0.03 | 0.046 | 0.021 | -0.055 | -0.067 | -0.071 |
| SNX2 (UniProt O60749) | 0.043 | 0.075 | 0.002 | 0.041 | 0.067 | -0.059 | -0.057 | -0.049 | 0.006 | -0.013 |
| TMBIM6 isoform 2 (UniProt P55061) | -0.019 | 0.029 | 0.051 | -0.062 | 0.067 | 0.076 | 0.019 | -0.07 | 0.026 | -0.01 |
| SOAT1 (UniProt P35610) | 0.174 | 0.099 | -0.034 | -0.063 | 0.141 | 0.063 | 0.074 | -0.038 | 0.001 | 0.026 |
| SRSF3 (UniProt P84103) | -0.074 | -0.03 | -0.35 | 0.053 | -0.074 | -0.009 | -0.003 | 0.006 | 0.097 | -0.107 |
| STIM1 (UniProt Q13586) | -0.015 | 0.01 | 0.043 | 0.014 | 0.039 | -0.007 | -0.025 | -0.067 | -0.003 | 0.016 |
| SURF2 (UniProt Q15527) | 0.021 | -0.067 | 0.039 | -0.03 | -0.068 | 0.113 | -0.057 | 0.027 | -0.043 | 0.009 |
| SYF2 (UniProt O95926) | -0.042 | -0.054 | -0.052 | 0.05 | -0.054 | 0.069 | 0.023 | -0.097 | -0.024 | 0.122 |
| SMARCAD1 isoform 2 (UniProt Q9H4L7) | 0.089 | 0.052 | 0.071 | 0.007 | 0.05 | -0.026 | 0.025 | 0.022 | -0.02 | -0.052 |
| SLC25A39 (UniProt Q9BZJ4) | -0.072 | -0.217 | 0.038 | 0.062 | 0.193 | 0.118 | -0.042 | -0.046 | -0.186 | 0.112 |
| SMARCA5 (UniProt O60264) | 0.103 | 0.044 | -0.058 | 0.005 | -0.012 | 0.078 | 0.052 | -0.103 | -0.109 | -0.227 |
| TBC1D10B (UniProt Q4KMP7) | -0.013 | 0.063 | -0.018 | 0.039 | -0.008 | 0.036 | -0.033 | -0.109 | -0.024 | -0.033 |
| SUPT16H (UniProt Q9Y5B9) | 0.177 | 0.25 | 0.091 | -0.012 | 0.155 | 0 | 0.064 | 0.098 | -0.098 | -0.011 |
